PubChem BioAssay AID1159580 (chemical genetic matrix, 2015)
Where “and” joins values, the source holds several entries; their conditions need not be identical. Equal values may be shown once. Among all 5,500 compounds or so, about 2,000 (36%) were called active. Not shown: some 18% with an inconclusive outcome. Cut-off read from the data, not from the text of the source: active = normalized growth mostly below about 0.91 (no sharp cut-off); inconclusive = no clear call, values can overlap the other calls; inactive = mostly above about 0.92. The list shows a part of the results.

Assay: chemical genetic growth profiling, strain panel (AID 1159580);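 note: tested at 20 µM; growth read once vehicle control cultures reached saturation at 30 °C; 1 = growth at the plate median or of vehicle wells; lower values mean less growth of the strain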
Details: S. cerevisiae deletion strains, growth OD

Measured: normalized growth

C[N+]1(C)C2CC(OC(=O)[C@@H](CO)c3ccccc3)CC1C1OC12 (some centres not stated)
inactive: locus YAL021C, strain ccr4, active compounds read low 0.987 | locus YAL026C, strain drs2, active compounds read low 0.999 | locus YAL030W, strain snc1, active compounds read low 0.968 | locus YBL061C, strain skt5, active compounds read low 0.98 | locus YBR009C, strain hhf1, active compounds read low 0.955 | locus YBR021W, strain FUR4, active compounds read low 1.04 | locus YBR023C, strain chs3, active compounds read low 0.958 | locus YBR171W, strain sec66, active compounds read low 0.951 | locus YBR229C, strain ROT2, active compounds read low 1.01 | locus YBR231C, strain swc5, active compounds read low 0.982 | locus YBR279W, strain paf1, active compounds read low 0.986 | locus YCL011C, strain gbp2, active compounds read low 0.923 | locus YCL016C, strain dcc1, active compounds read low 0.932 | locus YCL029C, strain bik1, active compounds read low 1 | locus YCL061C, strain MRC1, active compounds read low 0.977 | locus YCL069W, strain vba3, active compounds read low 0.974 | locus YCR088W, strain abp1, active compounds read low 0.989 | locus YDL005C, strain med2, active compounds read low 0.989 | locus YDL035C, strain GPR1, active compounds read low 1.02 | locus YDL040C, strain nat1, active compounds read low 0.994 | locus YDL074C, strain BRE1, active compounds read low 1.05 | locus YDL101C, strain DUN1, active compounds read low 1.01 | locus YDL185W, strain tfp1, active compounds read low 1.01 | locus YDL192W, strain arf1, active compounds read low 1.03 | locus YDR001C, strain nth1, active compounds read low 0.975 | locus YDR069C, strain doa4, active compounds read low 0.977 | locus YDR101C, strain arx1, active compounds read low 0.99 | locus YDR137W, strain rgp1, active compounds read low 0.924 | locus YDR159W, strain sac3, active compounds read low 1 | locus YDR162C, strain NBP2, active compounds read low 1.02 | locus YDR195W, strain ref2 1.01 | locus YDR297W, strain sur2, active compounds read low 0.976 | locus YDR318W, strain mcm21, active compounds read low 1.03 | locus YDR334W, strain swr1, active compounds read low 0.933 | locus YDR335W, strain msn5, active compounds read low 0.968 | locus YDR388W, active compounds read low 1.01 | locus YDR392W, strain spt3, active compounds read low 0.934 | locus YDR502C, strain sam2, active compounds read low 1.03 | locus YEL003W, strain gim4, active compounds read low 0.996 | locus YEL037C, strain rad23, active compounds read low 0.982 | locus YEL061C, strain CIN8 (second series), active compounds read low 0.98 | locus YEL061C, strain CIN8, active compounds read low 1.05 | locus YER015W, strain faa2, active compounds read low 0.986 | locus YER016W, strain bim1, active compounds read low 0.997 | locus YER110C, active compounds read low 1.02 | locus YER111C, strain swi4, active compounds read low 0.985 | locus YER155C, strain BEM2 (second series), active compounds read low 1.02 | locus YER155C, strain BEM2, active compounds read low 1.01 | locus YER167W, strain BCK2, active compounds read low 1.03 | locus YFR010W, strain ubp6, active compounds read low 0.978 | locus YGL078C, strain dbp3, active compounds read low 1.01 | locus YGL086W, strain mad1, active compounds read low 1 | locus YGL167C, strain pmr1, active compounds read low 0.964 | locus YGL173C, strain kem1, active compounds read low 0.969 | locus YGL227W, strain vid30, active compounds read low 0.978 | locus YGL240W, strain doc1, active compounds read low 1 | locus YGL248W, strain PDE1, active compounds read low 1.01 | locus YGL253W, strain hxk2, active compounds read low 0.97 | locus YGR135W, strain pre9, active compounds read low 1.06 | locus YGR229C, strain SMI1, active compounds read low 1.05 | locus YGR252W, strain gcn5, active compounds read low 1.05 | locus YHR013C, strain ard1, active compounds read low 0.957 | locus YHR027C, strain rpn1, active compounds read low 0.957 | locus YHR030C, strain SLT2, active compounds read low 1.02 and 1.03 | locus YHR079C, strain IRE1 (second series), active compounds read low 1.02 | locus YHR079C, strain IRE1, active compounds read low 1.03 | locus YHR094C, strain hxt1, active compounds read low 1.01 | locus YHR129C, strain ARP1, active compounds read low 1.01 | locus YHR142W, strain chs7, active compounds read low 0.916 | locus YHR200W, strain rpn10, active compounds read low 1.02 | locus YIL066C, strain RNR3, active compounds read low 1.01 | locus YIL073C, strain SPO22, active compounds read low 1.07 | locus YIL125W, strain kgd1, active compounds read low 1.01 | locus YIR030C, strain dcg1, active compounds read low 1.02 | locus YJL092W, strain hpr5, active compounds read low 0.969 | locus YJL095W, strain BCK1 (second series), active compounds read low 0.974 | locus YJL095W, strain BCK1, active compounds read low 1.02 and 1.01 | locus YJL115W, strain asf1, active compounds read low 0.958 | locus YJL129C, strain trk1, active compounds read low 0.976 | locus YJL134W, strain LCB3, active compounds read low 1 | locus YJL154C, strain vps35, active compounds read low 0.975 | locus YJL164C, strain tpk1, active compounds read low 1 | locus YJL166W, strain qcr8, active compounds read low 0.959 | locus YJL168C, strain set2, active compounds read low 1.01 | locus YJL187C, strain SWE1 (second series), active compounds read low 1.01 | locus YJL187C, strain SWE1, active compounds read low 0.976 | locus YJR043C, strain POL32, active compounds read low 1.02
